Results published in PubChem BioAssay (NCI).
Compounds without any hit were thinned out: in the full panel of roughly 83,000, 20% have a hit.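 For each line, cells grew in 96-well plates with the test compound present at a single concentration for 48 hours.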 Calls of active or inactive are those of the source.

test system: UO-31 renal; assay: NCI-60 one-dose screen, 48 h (100 = growth as untreated, 0 = no growth, -100 = all killed); details: 10 µM unless noted
Description: Growth inhibition of the UO-31 human tumor cell line is measured as a screen for anti-cancer activity. Cells are grown in 96 well plates and exposed to the test compound for 48 hours. Compounds are tested at a single concentration, which is 10^-5 M for most compounds. The reported endpoint is percent growth (GI% or GIPRCNT), where numbers from 0 - 100% represent growth inhibition, and numbers from -100% - 0 represent cell death. For example, a value of 40 represents 60% growth inhibition. A value of 0 means no net growth occurred over the course of the experiment. A value of -40 indicates 40% of cells at the beginning of the experiment died by the end of the experiment. A value of -100 means all cells are dead at the end of the experiment.
NCI-60 Human Tumor Cell Lines Screen was performed using the standard one-dose NCI protocol, which is described in more detail at https://dtp.cancer.gov/discovery_development/nci-60/default.htm.
Compounds with GIPRCNT values below 10 were considered active. Activity score was based on GIPRCNT using the following formula: […]
Score is 0 for GIPRCNT values of 100 or above, 50 for GIPRCNT values of 0, and 100 for GIPRCNT values of -100.

Row | SMILES | growth
1 | COc1ccc(C(=S)N2CCN(c3cccc(Cl)c3)CC2)cc1 | 83.2% (inactive)
2 | CCCCCC(=O)Oc1ccc(/C(=C(\C)c2ccc(OC)cc2)c2ccc(OCCN3CCCCC3)cc2)cc1 | 56.2% (inactive)
3 | O=C(/C=C/c1cccc([N+](=O)[O-])c1)c1ccc(O)c(CN2CCN(c3cc4c(cc3F)c(=O)c(C(=O)O)cn4C3CC3)CC2)c1 | -29.7% (active)
4 | CC1C(/C=N/Nc2ccccc2)C(C#N)(C#N)C1(C#N)C#N (stereo not given) | 52% (inactive)
5 | CC(C)(C)c1cc(/C=N\NC(=O)/C=C/C=C/c2ccc3c(c2)OCO3)c(O)c(C(C)(C)C)c1 | 55.1% (inactive)
6 | c1csc(C2=NN3C(C2)c2ccccc2OC3c2ccncc2)c1 (stereo not given) | 64.5% (inactive)
7 | COc1ccc2c(c1)c(-c1nonc1-c1cn(C)c3ccccc13)cn2C | 35.1% (inactive)
8 | COc1ccc(-c2nnc(SCC(=O)c3ccc(Cl)cc3)o2)cc1 | 99.8% (inactive)
9 | CCOC(=O)c1c(C(=O)OCC)c2cc(-c3ccn4c(C(=O)c5ccccc5)c(C(=O)OCC)c(C(=O)OCC)c4c3)ccn2c1C(=O)c1ccccc1 | 66.6% (inactive)
10 | CCN(CC)c1ccc(-c2cc(-c3cc(OC)c(OC)c(OC)c3)nc(N3CCOCC3)c2C#N)cc1 | 5.65% (active)
11 | CC(C)CC1C(=O)N2CCC[C@H]2C2(O)O[C@](NC(=O)C3C=C4c5cccc6[nH]c(Br)c(c56)C[C@H]4N(C)C3)(C(C)C)C(=O)N12 (stereo not given in full) | 36.2% (inactive)
12 | O=C(N=Nc1c(O)[nH]c2ccccc12)c1cc(-c2ccccc2)on1 | 85.4% (inactive)
13 | Cc1cc(N2CCCC2)nc(NC2CCCC(Nc3ccnc4cc(Cl)ccc34)C2)n1 (stereo not given) | -93.3% (active)
14 | O=C(Cn1cccc(Nc2ccccc2)c1=O)Nc1ccccc1 | 91.6% (inactive)
15 | O=C(N(c1ccccc1)c1ccccc1)n1ccc2nc(Cl)nc(Cl)c21 | 57.1% (inactive)
16 | Cc1cn2c(/C=C3/C(=O)Nc4c3ccc3ccccc43)c(C(F)(F)F)nc2s1 | 34.7% (inactive)
17 | C=CC(=O)Nc1cccc(-c2nc(SC)nc(NCc3ccccc3)c2C#N)c1 | 31.1% (inactive)
18 | CN(C)CCCNc1c2ccccc2nc2ccccc12 | 103% (inactive)
19 | CN1CCN(Cc2ccc(NC(=O)c3cncc(C#Cc4cncn5ccnc45)c3)cc2C(F)(F)F)CC1 | 44% (inactive)
20 | Cc1cc(Nc2ccc(C)c(Cl)c2)n2nc(C(F)(F)F)nc2n1 | -43.2% (active)

Row | SMILES | growth
21 | COc1cc2c(cc1-c1c(C)noc1C)ncc1nc(C3CCOCC3)n([C@H](C)COC(F)F)c12 | 15.7% (inactive)
22 | COc1ccc(-c2nc3ccc(-c4nc5ccc(N6CCN(c7ccccc7)CC6)cc5[nH]4)cc3[nH]2)cc1OC | 99.6% (inactive)
23 | O=S(=O)(Nc1ccc(Cl)c(F)c1)c1ccc(-c2cnc(C3CC3)o2)cc1 | 48.6% (inactive)
24 | COc1cc(-c2nc3ccccc3[nH]2)ccc1OCC(=O)N=Nc1c(O)[nH]c2ccc(Cl)cc12 | 104% (inactive)
25 | COc1ccc(C(=O)c2sc3nc(C)cc(C)c3c2N)cc1OC | 87.3% (inactive)
26 | CSc1nc(-c2cccc(NC(=O)CCl)c2)c(C#N)c(=O)n1C | -53.2% (active)
27 | COc1ccc(C(=O)/C=C/c2cccnc2Nc2cc(OC)c(OC)c(OC)c2)cc1 | 51.1% (inactive)
28 | Cc1ccccc1COc1ccc(-c2onc(C)c2-c2ccc(Cl)cc2)cc1 | 72.4% (inactive)
29 | COc1ccc(Nc2c3c4c(cccc4[nH]c2=O)C(=O)c2ccccc2-3)cc1 | 30.3% (inactive)
30 | COc1ccc(CCNc2nc(SC)nc(-c3cccc([N+](=O)[O-])c3)c2C#N)cc1OC | 84.8% (inactive)
31 | O=Nc1c(O)c(Cl)cc2ccccc12 | 64.3% (inactive)
32 | Cn1cc(-c2nonc2-c2c[nH]c3ccc(F)cc23)c2cccnc21 | 63.3% (inactive)
33 | Cc1cc(NS(=O)(=O)c2ccc(-c3cnc(C4CC4)o3)cc2)ccc1Cl | 46.5% (inactive)
34 | CCCc1cc(=O)n2c(C(=O)Nc3ccc(F)cc3)c(C(=O)Nc3ccc(F)cc3)sc2n1 | 19.3% [30 µM] (inactive)
35 | CCc1c(Nc2ccccc2C)nc(N)[nH]c1=O | 90.7% (inactive)
36 | O=c1ccccc(-c2ccc(-c3ccco3)cc2)c1O | -12.2% (active)
37 | CC(=O)c1cc(C(=O)c2ccc3c(c2)Sc2ccccc2N3)n2ccccc12 | 19.9% (inactive)
38 | CC(O)CN(CC(C)O)c1ccc2c(c1)Cc1cc([N+](=O)[O-])ccc1-2 (stereo not given) | 63.2% (inactive)
39 | COc1ccc(C(=O)COc2ccc(/C=C3\COc4ccc(OC)cc4C3=O)cc2)cc1 | 85.8% (inactive)
40 | Cn1cc(C(=O)c2nc(-c3c[nH]c4ccc(Br)cc34)no2)c2cc(F)ccc21 | 68.8% (inactive)
